ELG1 DNA repair – inhibitors of ELG1-dependent DNA repair in HEK293T cells | 330,000 compounds, 2.3% hits | Potency, µM (highest dose often 46.1 µM), inactives show at the top dose activity change, negative = inhibition, actives largely listed as inhibitors | HEK293T ELG1-luciferase reporter, luminescence, 16 h; DNA damage induced by 5-fluorouridine | AID 504467; further: on the % scale 0 is the no-effect control and ±100 the full control effect; nearly all actives have a fitted effect of over 55% in size
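Cells (2,000 per well) received 5-fluorouridine plus test compound or DMSO and were incubated 16 hr at 37 °C, 5% CO2. Luciferase activity was read by luminescence 30 min after ONE-Glo addition; signal suppression marked inhibition of damage-induced ELG1 function.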
Rab9 promoter act – Rab9 promoter activation; Potency, µM (highest dose often 9.22 µM), for the others: at the highest dose activation, negative = inhibition, actives largely listed as activators; AID 485297; 320,000 compounds, 2.8% hits; Huh7 Rab9 promoter-luciferase reporter, luminescence, 24 h; further: % of control where 0% means no effect; nearly all actives have a fitted effect of over 60% in size
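Luciferase signal after 10 min detection reagent at ambient indicates Rab9 promoter upregulation; stably transfected Huh7 cells were treated 24 h with compound in DMSO at 37 °C, 5% CO2.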
SMN2 splice up – enhancers of SMN2 splice variant expression; HEK293 SMN2-luciferase splicing reporter, luminescence, 30-36 h; Potency, µM (series often up to 46.1 µM), for inactives: top-dose activity change, positive = activation, usual class: activators; 210,000 compounds, 2.8% hits; AID 1458; further: % of control where 0% means no effect; nearly all actives have a fitted effect of over 55% in size
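qHTS luciferase splicing reporter: luminescence rises when SMN2 exon 7 is included in transfected HEK293 cells. Compound exposure lasted 30-36 h at 37C, with 4.5 mM final sodium butyrate as control, followed by a ONE-Glo read.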
FLuc modulator – counter-screen for miR-21 project: firefly luciferase inhibitors or activators | 360,000 compounds, 6.9% hits | purified FLuc, Km substrates, luminescence inhibition | P08659 | AID 588342 | Potency, µM (series often up to 57.5 µM), for inactives: top-dose activity change, negative = inhibition, most hits filed as inhibitors;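 further: plate controls were vehicle for no effect and reference inhibitor for full effect; nearly all actives have a fitted effect of over 55% in size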
Target sequence (P08659 whole entry, looked up): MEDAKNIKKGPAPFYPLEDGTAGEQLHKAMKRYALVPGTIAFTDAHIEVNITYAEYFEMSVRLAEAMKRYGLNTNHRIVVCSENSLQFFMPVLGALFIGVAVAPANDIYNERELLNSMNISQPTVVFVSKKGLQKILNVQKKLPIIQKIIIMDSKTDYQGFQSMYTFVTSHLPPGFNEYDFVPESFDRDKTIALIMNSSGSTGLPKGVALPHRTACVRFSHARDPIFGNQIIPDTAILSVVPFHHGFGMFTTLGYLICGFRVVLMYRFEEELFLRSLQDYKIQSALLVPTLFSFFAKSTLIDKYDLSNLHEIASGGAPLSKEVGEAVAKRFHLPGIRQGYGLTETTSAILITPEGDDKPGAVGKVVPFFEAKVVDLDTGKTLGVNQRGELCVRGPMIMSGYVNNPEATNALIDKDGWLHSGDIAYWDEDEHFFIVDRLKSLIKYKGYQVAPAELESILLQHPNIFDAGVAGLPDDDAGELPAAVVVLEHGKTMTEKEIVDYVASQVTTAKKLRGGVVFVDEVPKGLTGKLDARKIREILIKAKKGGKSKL
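Purified P. pyralis luciferase, 10 nM final, with Km-level 10 uM D-luciferin and 10 uM ATP in 50 mM Tris acetate pH 7.5, 10 mM Mg acetate, 0.01% Tween-20, 0.05% BSA; 6-point qHTS titration about 60 µM downward; luminescence read.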
NPC1 prom act – activates the NPC1 promoter. Huh7 NPC1 promoter luciferase reporter, 24 h. Potency, µM (series often up to 9.22 µM), for the others: top-dose activation, most hits filed as activators. 320,000 compounds, 2.4% hits. AID 485313; further: % of control where 0% means no effect; nearly all actives have a fitted effect of over 60% in size
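Luciferase expression driven by the NPC1 promoter was measured in stably transfected Huh7 cells after a 24 h compound incubation, using a luciferase reagent and a luminescence read.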
ELG1 genotoxic – genotoxicity induction in ELG1-luciferase HEK293T cells; HEK293T ELG1-luciferase reporter, luminescence, 16 h; Potency, µM (titrated, usually from 46 µM), inactives show at the top dose activity change, positive = activation, most hits filed as activators; 330,000 compounds, 1.3% hits; further: % of control where 0% means no effect; nearly all actives have a fitted effect of over 60% in size
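Genotoxicity was scored as increased ELG1-luciferase reporter signal, measured by ONE-Glo luminescence (30 min, room temperature). Compound or vehicle exposure of the HEK293T reporter cells lasted 16 hr at 37°C.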
* marks the source's active call; other numbers are inactive results; ? = inconclusive; nt = not tested or not shown; [ ] = dose if it differs, or a comment. Only some compounds are listed: those with a hit (about 9.2% of all), similar ones and a draw of the others. The call rests on the fitted dose curve; in most records, active means well fitted curve in the direction sought with a large enough effect; inconclusive means small, poorly fitted or top-dose-only effect, or another doubt; inactive means no such curve, though single readings can be large; an effect the other way counts as inactive or inconclusive. Potency means the concentration at half of the fitted maximal effect.

SMILES	ELG1 DNA repair	Rab9 promoter act	SMN2 splice up	FLuc modulator	NPC1 prom act	ELG1 genotoxic
O=C1NC(=O)N(Cc2ccc(F)cc2)C(=O)/C1=C\c1ccc(N2CCCC2)cc1	-11.5%	2.3%	nt	?	-4.4%	11.3%
CCC(Oc1ccc(Cl)cc1)C(=O)OC1CC2CCC(C1)N2C (stereo unspecified)	nt	nt	-17.0%	nt	nt	nt
CCC(=NCc1cc(OC)cc(OC)c1)c1c(O)n(C2CCCCC2)c(=O)[nH]c1=O	16.4µM*	-2.9%	nt	0.4%	-4.6%	-8.4%
Cc1nc2ccc(NC(=O)C3COc4ccccc4O3)cc2s1 (stereo unspecified)	?	?	nt	12µM*	?	?
COc1ccc(N2CCN(Cc3nc4ccccc4[nH]3)CC2)cc1	9.0%	28.7%	nt	2.3%	2.3%	15.1%
CC(C)(OOC(C)(C)c1ccccc1)c1ccccc1	nt	nt	-2.2%	nt	nt	nt
COCCCOc1ccnc(CS(=O)c2nc3ccccc3[nH]2)c1C (stereo unspecified)	?	2.82µM*	nt	?	3.16µM*	14.3%
Cc1oc(/N=C/c2ccc3c(c2)OCO3)c(C#N)c1C	?	12.7%	-0.3%	1.69µM*	-3.0%	?
N[C@H](Cc1c[nH]c2ccccc12)P(=O)(O)O	nt	nt	1.1%[9.22 µM]	nt	nt	nt
C[C@H]1CN([C@@H](C)CO)C(=O)c2cc(NC(=O)C3CCCCC3)ccc2O[C@H]1CN(C)Cc1ccc(-c2ccccc2)cc1	10.3µM*	nt	nt	nt	nt	-4.2%
Cc1cccc(NC(=O)CSc2ccc(-c3ccco3)nn2)c1	-14.5%	13.9%	-37.2%	26.9µM*	0.7%	-1.1%
Cc1cccc(N2CCN(C(=O)CCNS(=O)(=O)c3ccc4c(c3)oc(=O)n4C)CC2)c1C	?	-4.4%	nt	0.6%	-6.8%	-2.4%[9.26 µM]
COc1ccc(-c2nc3ccccc3c(=O)o2)cc1	?	?	11.2µM*	1.2µM*	?	?
Nc1cc2nc3ccccc3nc2cc1N	?	28.3%	nt	19µM*	?	11.5%
O=C(NCc1cc(C(F)(F)F)ccc1Cl)c1cccc2c1C(=O)c1ccc(Cl)cc1S2(=O)=O	?	nt	nt	nt	nt	1.8%
Cn1nnc2cc(NC(=O)Nc3cccc(Cl)c3)ccc21	?	1.41µM*	nt	?	2µM*	?
CCC(C)NC(=O)CCC(=O)OC1O[C@H]2OC3(C)CC[C@H]4[C@H](C)CCC(C1C)C24OO3 (stereo partly specified)	?	-22.3%	nt	-3.5%	-18.0%	-7.6%
CCC1(C)CC(C(N)=S)CCO1 (stereo unspecified)	-2.4%	-5.0%	nt	?	1.9%	-2.3%
COc1ccc(CN2C(=O)NC(=O)/C(=C\c3ccco3)C2=O)cc1	?	-2.1%	1.3%	23.9µM*	-9.0%	-0.6%
CN(C)c1ccc(NC(=O)CN2C(=O)CN=C(c3ccccc3)c3cc(Cl)ccc32)cc1	?	-4.4%	-4.6%	0.1%	0.6%	-6.4%
Cc1onc(-c2ccccc2)c1C(=O)N[C@@H]1C(=O)N2[C@@H]1SC(C)(C)[C@@H]2C(=O)O	-1.5%	-1.8%	-27.7%	9.1%	-4.4%	1.9%
CN(C(=O)Oc1ccc(C(C)(C)C)cc1)c1ccccc1	?	?	11.7%	23.9µM*	20.0%	?
CN(C)c1ccc(N(C)C)cc1	nt	nt	-8.5%	nt	nt	nt
Nc1ccc(N=Nc2ccccc2)cc1	?	?	25.4%	?	26.9%	?
O=C1/C(=C/c2ccc3c(c2)OCO3)N2CCC1CC2	-6.0%	1.7%	18.0%	-11.2%	3.6%	1.1%
Cc1nn(-c2ccccc2)c(Cl)c1/C=N\NC(=O)c1cnccn1	?	21.7%	?	6.01µM*	16.2%	14.0%
CCOc1cccc(N2C(=O)/C(=C/c3ccco3)C(=O)NC2=S)c1	-1.8%	-9.3%	nt	21.3µM*	-1.2%	4.5%

From PubChem
